SARS PLP yeast: blocks SARS-CoV papain-like protease in a yeast assay; S. cerevisiae expressing SARS-CoV PLpro, growth rescue; 0.19% of 330,000 active; Potency, µM (highest dose often 32.9 µM), for inactives: at the highest dose activity, positive = growth rescue, hits mostly activators; AID 485353; calls by dose curve; further: potency means the concentration at half of the fitted maximal effect; 0% is about no effect; nearly all actives have a fitted effect of over 55% in size
HCV inh: blocks hepatitis C virus; AID 651820; 3.4% of 340,000 active; Huh7.5.1 HCVcc-Cre infection, luciferase reporter, 44 h; Potency, µM (series often up to 41.8 µM), for inactives: at the highest dose activity change, negative = inhibition, hits mostly inhibitors; further: potency means the concentration at half of the fitted maximal effect; on the % scale 0 is the no-effect control and ±100 the full control effect
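Reporter virus HCVcc-Cre (~0.5 moi) infects cells exposed to compound; seeding density 1,000 cells/well with 4 h settling beforehand. Luminescence, 15 sec read, taken 44 h post-infection following a 15 min RT substrate incubation.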
HCMV inh: human cytomegalovirus inhibition. 4.5% of 410,000 active. HFF cells, HCMV-luciferase reporter, 72 h; stronger effect = lower value. activity change, negative = inhibition, % at 57.5 µM; in the data active means activity change below about -60%; inconclusive means no clear call, values can overlap the other calls; inactive means above about -39%; further: on the % scale 0 is the no-effect control and ±100 the full control effect
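Human foreskin fibroblasts infected with luciferase-reporter HCMV at MOI 1 PFU/cell, compounds at two doses. Luciferase measured 72 h post infection; normalized to buffer-only basal and Salinomycin (10uM) controls.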
Sm TGR inh: inhibitors of Schistosoma mansoni thioredoxin glutathione reductase | Q962Y6 | purified TGR, DTNB reduction, TNB absorbance 405 nm | Potency, µM (highest dose often 114 µM), for the others: at the highest dose activity change, negative = inhibition, most hits filed as inhibitors | 3% of 360,000 active; further: potency means the concentration at half of the fitted maximal effect; on the % scale 0 is the no-effect control and ±100 the full control effect; nearly all actives have a fitted effect of over 60% in size
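First, TGR (20 nM dispensed) and NADPH were mixed with compound. Second, a 15 min room-temperature incubation followed. Third, further NADPH and then DTNB were added to start the reaction. Finally, TNB absorbance was monitored kinetically.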
Pf growth 48h: inhibits P. falciparum growth in the first generation, 48 h | AID 504832 | P. falciparum luciferase growth in erythrocytes, 48 h | Potency, µM (doses to about 28.7 µM), without a hit: at the highest dose activity change, negative = inhibition, most hits filed as inhibitors | 5.9% of 310,000 active; further: potency means the concentration at half of the fitted maximal effect; on the % scale 0 is the no-effect control and ±100 the full control effect
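Here the parasites carry a stable luciferase gene and grow inside erythrocytes in Albumax-based RPMI medium with compound for one erythrocytic cycle. Activity is scored as loss of luminescent signal.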
Pf growth 96h: P. falciparum growth inhibition at 96 hours; 6.9% of 320,000 active; Potency, µM (titrated, usually from 28.7 µM), inactives show top-dose activity change, negative = inhibition, usual class: inhibitors; P. falciparum luciferase reporter growth, 96 h; further: potency means the concentration at half of the fitted maximal effect; on the % scale 0 is the no-effect control and ±100 the full control effect
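Delayed-death screen, second-generation endpoint: infected erythrocytes, 2% hematocrit, 0.05% parasitemia final; 96 hours at 37 C, 5% CO2; luciferase detection reagent; luminescence decrease equals reduced growth.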
Active calls of the source: *; ? = inconclusive; nt = no result shown; [ ] = another dose, or the depositor's remark. Hits are enriched below; roughly 15% of the tested compounds scored in any of these assays. Unless noted, the call rests on the fitted dose curve; in most records, active means well fitted curve in the direction sought with a large enough effect; inconclusive means small, poorly fitted or top-dose-only effect, or another doubt; inactive means no such curve, though single readings can be large; an effect the other way counts as inactive or inconclusive.

SMILES	SARS PLP yeast	HCV inh	HCMV inh	Sm TGR inh	Pf growth 48h	Pf growth 96h
O=C(CN1C(=O)NC2(CCCCC2)C1=O)NCC(=O)Nc1ccc(F)c(F)c1	1.6%	3.1%	9.5	-10.5%	0.0%	-14.6%
COc1ccc(CNC(=O)CCc2nc(-c3ccc(C)cc3)no2)c(OC)c1	nt	nt	0.0	6.4%	nt	nt
Oc1ccc(Cl)cc1CNCc1ccc(Cl)nc1	1.3%	-13.0%	-30.5	-7.7%	?	?
O=S(=O)(c1c(F)cccc1F)N1CCN(C(=S)NCc2ccc3c(c2)OCO3)CC1	-1.6%	-8.9%	-5.0	8.0%	2.08µM*	2.08µM*
Cc1cc(Nc2ccc3ccccc3c2)n2ncnc2n1	-2.9%	-16.5%	174.2	-2.3%	0.131µM*	-6.2%
CC(C)N1CCc2c(sc(NC(=O)c3cc4cc([N+](=O)[O-])ccc4s3)c2C(N)=O)C1	0.1%	?	-94.7*	6.8%	-29.4%	?
Cc1ccc(C)c(OCCn2cc(C(=O)c3cccs3)c3ccccc32)c1	nt	nt	-23.0	16.1%	nt	nt
Cc1cc2cc(CCNC(=O)c3ccc(S(=O)(=O)N4CCOCC4)cc3)c(=O)[nH]c2cc1C	-6.8%	?	nt	-1.4%	?	8.28µM*
COc1ccc(C2C(C#N)=C(N)Oc3c2sc2nc(C)cc(C)c32)cc1 (stereo unspecified)	10.5%	?	-68.1*	-7.7%	-1.2%	nt
Cc1ccc(-c2[nH]c3cc(C(=O)NCCCn4ccnc4)ccc3c(=O)c2O)cc1	?	-2.4%	-12.4	-2.3%	13.1µM*	?
O=C(C=Cc1ccccc1Cl)c1ccccc1	nt	3.0%	-24.1	nt	nt	nt
O=C(O)CSC1CC(=O)N(c2ccc(Br)cc2)C1=O (stereo unspecified)	-11.5%	14.9%	15.2	44.7µM*	-8.1%	-2.9%
COCCN(Cc1cc2cc(C)c(C)cc2nc1Cl)C(=O)Nc1ccccc1	0.7%	?	75.8	-7.9%	?	19.8%
O=C(COc1cccc(NC(=O)c2cccc([N+](=O)[O-])c2)c1)c1ccc(F)cc1	1.8%	?	12.0	-0.4%	?	?
CCCCNCc1cc(Cl)c(OCCC)c(OCC)c1	?	nt	14.0	-9.0%	nt	8.28µM*
CN(C)C(CNC(=O)c1cc(S(=O)(=O)N(C)Cc2ccccc2)ccc1Cl)c1ccco1 (stereo unspecified)	-3.2%	?	-26.8	-19.8%	?	?
C=CCc1cc(/C=C2/NC(=O)N(CC)C2=O)cc(OCC)c1OCc1ccc(C(=O)O)cc1	0.8%	?	-3.5	-10.3%	-16.8%	?
COc1ccc(NC(=O)CSc2ncc3c(n2)-c2ccccc2N(Cc2ccc(C)cc2)S3(=O)=O)cc1Cl	nt	nt	7.9	-2.9%	nt	nt
[O-]c1c[n+](-c2ccc(-[n+]3cc([O-])on3)cc2)no1	0.8%	3.1%	10.8	nt	5.9%	-1.3%
Cc1cc(NS(=O)(=O)c2ccc(NS(=O)(=O)c3ccc(CC(C)C)cc3)cc2)nc(C)n1	-0.5%	3.98µM*	?	-10.7%	32.8%[5.75 µM]	12.4%
CC1=Nc2cc(Cl)ccc2Oc2ccccc21	-1.9%	-2.5%	-21.7	16.7%	15.4%	2.08µM*
CCCOC(=O)c1c(-c2ccc(C)cc2C)csc1NC(=O)C1C2CCC(O2)C1C(=O)O (stereo unspecified)	1.9%	-12.9%	-19.2	-0.8%	-10.1%	-9.4%
Cc1noc(C)c1CSCC(=O)Nc1cc(S(=O)(=O)N2CCCCC2)ccc1OC(C)C	-6.6%	?	-34.0	-19.6%	13.1µM*	?
Cc1cc(N/N=C/c2ccc(F)cc2)nc(-n2nc(C)cc2C)n1	1.8%	2µM*	-96.4*	29.5%	0.329µM*	1.04µM*
Cc1ccc2ncccc2c1NC(=S)NC(=O)c1ccccc1	8.6%	-16.0%	-39.0	20µM*	?	48.4%
SMILES	SARS PLP yeast	HCV inh	HCMV inh	Sm TGR inh	Pf growth 48h	Pf growth 96h
COc1ccc(Nc2c3c(nc4c(-c5ccccc5)c(C)nn24)CCC3)cc1	-31.1%	9.9%	0.0	-6.7%	13.1µM*	5.86µM*
CCN(CC)S(=O)(=O)c1ccc(NC(=O)c2ccc(N3CCCC3=O)cc2)cc1	-0.8%	?	-76.5*	nt	nt	nt
Cc1c(C(=O)NCc2ccco2)oc2ccccc12	-3.9%	9.3%	14.1	-6.5%	20.5%	-29.3%
Cc1cccc(NC(=O)/C(C#N)=C/c2ccccc2O)n1	0.2%	0.2%	9.1	89.1µM*	2.2%	8.1%
O=C(N[C@@H]1CC[C@@H](CCNC(=O)C2CCOCC2)O[C@@H]1CO)c1ccncc1	nt	nt	11.0	nt	nt	nt
Cn1c(N2CCCC2)nc2c1c(=O)n(Cc1ccc(Cl)cc1)c(=O)n2C	-7.3%	?	-10.7	5.1%	?	?
CCOC(=O)N1CCN(C(=O)c2ccc3c(SCC(=O)O)c4c(nc3c2)CCCC4)CC1	8.1%	31.4%	nt	-24.6%	-4.6%	11.7µM*
Cn1nnnc1Sc1ncnc2scc(-c3cccc(Br)c3)c12	3.2%	nt	-17.6	nt	nt	nt
COc1cc(Nc2nc(-c3ccccc3)c3cc(C)ccc3n2)cc(OC)c1OC	-4.1%	10µM*	97.4	39.8µM*	?	2.7%
Cc1cccc(C(O)c2ncc(-c3ccc(F)cc3)[nH]2)c1C (stereo unspecified)	nt	nt	20.4	nt	nt	nt
COc1cc(C#N)c(NC(=S)N2CCN(C(=O)c3ccco3)CC2)cc1OC	nt	nt	1.8	nt	nt	nt
CC1=Nc2cc(C(=O)NCCCOC(C)C)ccc2Sc2ccc(C)cc21	-2.2%	-10.8%	-76.3*	-15.4%	7.38µM*	44.9%
CCOC(=O)c1c(NC(=O)CSc2nc3cc(Cl)ccc3c(=O)n2Cc2ccco2)sc(C(=O)N(C)C)c1C	-10.5%	?	-68.0*	-13.0%	5.86µM*	4.15µM*
O=C1CSC(c2ccc([N+](=O)[O-])cc2)N1Cc1ccccc1 (stereo unspecified)	1.7%	-0.1%	5.8	-5.4%	-10.3%	-9.0%
Cc1ccc(NC(=O)c2ccc(S(=O)(=O)N3CCC(C)CC3)cc2)cc1	-1.8%	-12.2%	-21.9	3.1%	10.4µM*	nt
Cc1cc(NS(=O)(=O)c2ccc(NC(=O)c3ccco3)cc2)nc(C)n1	7.6%	26.0%	2.3	-25.2%	nt	-0.6%
Cc1ccc(CN2CCC(CNC(=O)c3cc4ccc5cccnc5c4[nH]3)CC2)cc1	nt	nt	-106.0*	15.1%	nt	nt
Cc1ccc(CNCC(O)(c2ccc(F)cc2)c2ccc(F)cc2)cc1	3.8%	-67.6%	6.5	-8.5%	?	4.65µM*
CCn1ncc(/C=C/C(=O)Nc2c(C)nn(Cc3ccc(Cl)cc3Cl)c2C)c1C	-1.3%	?	-102.8*	-8.4%	?	?
Cc1ccc(C(=O)c2cc([N+](=O)[O-])ccc2N2CCOCC2)cc1	-8.7%	?	-14.7	-6.2%	-2.8%	-12.8%
COCc1c(C(=O)OCC(=O)NCCc2ccc(S(N)(=O)=O)cc2)oc2ccccc12	-4.5%	-10.3%	1.8	-1.0%	-12.2%	-15.9%
Cc1cc(C(=O)NCC(c2ccco2)N(C)C)no1 (stereo unspecified)	-2.2%	5.4%	-27.5	-26.2%	10.2%	9.28µM*
CCC(C)c1ccc(O)c(NC(=O)c2cncc(Br)c2)c1 (stereo unspecified)	-11.7%	?	-39.2	2.1%	1.04µM*	-22.5%

From PubChem
